# Shown are actives, neighbours in structure and some others; about 4.1% of the full set was active somewhere.
# CHT PAM = allosteric activators of human choline transporter CHT. Q9GZV3. 310,000 compounds, 0.49% hits. B-score at 10 µM. CHT-expressing cells, membrane potential dye, choline EC20; stronger effect = higher value; LV-AA mutant CHT in HEK293 cells;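 active = initial fluorescence not abnormally high and integrated response B-score, plate-corrected, over 3 SD above library mean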
# MEKK3 PB1 HTS = raises or lowers MEK5 binding to the human MEKK3 PB1 domain; Q99759; bead-based flow cytometry, Alexa488-MEK5 binding to MEKK3; actives lie on both sides; 0 = blocked by unlabeled MEK5, 100 = vehicle; binding response (% of control), % at 10 µM; 290,000 compounds, 1.4% hits; AID 1529;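 active = binding response more than 3 SD above or below the average of its plate-row segment, actives on both sides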;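 also: Alexa488 bead fluorescence after subtracting the streptavidin-only scavenger bead signal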
# Target sequence (Q99759 whole entry, looked up, the tested form may be a part): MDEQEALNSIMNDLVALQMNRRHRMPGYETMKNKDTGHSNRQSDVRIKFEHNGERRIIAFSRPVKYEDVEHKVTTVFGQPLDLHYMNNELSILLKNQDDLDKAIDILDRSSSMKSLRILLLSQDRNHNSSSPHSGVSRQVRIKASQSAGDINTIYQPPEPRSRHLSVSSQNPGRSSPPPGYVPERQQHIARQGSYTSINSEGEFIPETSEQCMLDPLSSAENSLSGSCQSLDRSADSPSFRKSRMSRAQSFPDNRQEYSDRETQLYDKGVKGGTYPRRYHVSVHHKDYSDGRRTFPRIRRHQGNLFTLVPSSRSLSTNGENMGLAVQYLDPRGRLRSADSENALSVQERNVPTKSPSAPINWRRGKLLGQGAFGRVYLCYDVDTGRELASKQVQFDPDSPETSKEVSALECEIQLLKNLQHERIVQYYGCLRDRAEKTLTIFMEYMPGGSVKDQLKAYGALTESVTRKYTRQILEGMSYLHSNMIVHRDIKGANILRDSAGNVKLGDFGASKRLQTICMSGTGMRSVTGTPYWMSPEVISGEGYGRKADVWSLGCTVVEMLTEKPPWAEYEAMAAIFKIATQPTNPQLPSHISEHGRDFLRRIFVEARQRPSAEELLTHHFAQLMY
# Mot1-301 SUMO = inhibitors of SUMOylation pathway: yeast Mot1-301 growth rescue; S. cerevisiae Mot1-301 growth rescue, ATP luminescence, 38.5C; percent above DMSO median, 100 means doubled; growth rescue, % at 18.8 µM; 320,000 compounds, 1% hits;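 active = every valid replicate shows activation above 250% relative to neutral control wells; inactive = the rest, any valid replicate at or below 250%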;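 also: OY570 slx delta 5 strain wells were the positive control but not used for scaling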
# MEKK2mut PB1 HTS = signal of MEK5 binding to mutant human MEKK2 PB1 domain. bead flow cytometry, Alexa488-MEK5 binding to MEKK2 mutant. percent response, % at 10 µM. 290,000 compounds, 0.35% hits; in the data active = percent response above about 24%, passing the limit was not always enough
# MEKK2 WT-MEK5 = raises or lowers MEK5 binding to wildtype human MEKK2 PB1 domain; Q9Y2U5; AID 1531; bead flow cytometry, Alexa488-MEK5 binding to MEKK2 WT; actives lie on both sides; binding response (% of control), % at 10 µM; 290,000 compounds, 1.1% hits; in the data active = binding response below about 67% or above about 130%
# CHT inh = inhibitors of human choline transporter CHT. B-score at 10 µM. AID 488975. CHT-expressing cells, membrane potential dye, choline response; stronger effect = lower value. 310,000 compounds, 0.86% hits;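 active = B-score over 3 SD under the library average, and starting fluorescence ratio not unusually high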;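 also: choline stimulus applied at its EC90 after an EC20 pre-addition; B-score computed on integrated fluorescence ratio after choline addition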
# CHT inh conf = confirmation of human choline transporter CHT inhibitors | shares compounds with CHT inh | CHT-expressing cells, choline membrane potential dye; LV-to-AA substituted CHT, HEK293 cells | CHT activity remaining % of control (stronger effect = lower value), % at 10 µM | 2,400 compounds, 70% hits;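 active = choline transporter activity left, mean of duplicates at 10 µM, below buffer-only control mean minus 3 SD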;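 also: depolarization triggered by choline at its EC90 following an EC20 pre-addition; 0% = hemicholinium-3 full block and 100% = buffer-only control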
# HEK293 MPD ctr = activity in parental HEK293 cells lacking CHT. AID 493222. membrane potential dye, choline response; active = decrease or increase beyond buffer ±3SD. shares compounds with CHT inh. 2,400 compounds, 4% hits. membrane potential ratio readout (active if shifted either direction beyond buffer ±3SD; no single direction) at 10 µM;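 also: parental cells lack the transporter so any hit is non-specific; ratio is peak minus trough fluorescence over baseline after EC90 choline challenge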
# Starred values were filed as active, the others as inactive; i = inactive; . = not tested or not shown.
SMILES,CHT PAM,MEKK3 PB1 HTS,Mot1-301 SUMO,MEKK2mut PB1 HTS,MEKK2 WT-MEK5,CHT inh,CHT inh conf,HEK293 MPD ctr
CCCCN1CN=C(Nc2nc3ccccc3o2)NC1,i,100,4,-7,103,i,.,.
COc1cc(C)c(NC(=O)C2CCN(S(=O)(=O)c3cccs3)CC2)cc1OC,.,.,-10,.,.,.,.,.
Cn1c(=O)[nH]c2nnc(-c3ccc(Cl)c(Cl)c3)nc2c1=O,i,93,-1,1,102,-5*,34%*,i
Cc1cccc(C(=O)Nc2cccc(NC(=O)c3ccccc3)c2)c1,i,105,16,13,106,i,.,.
COCCN(Cc1cc2cc3c(cc2nc1Cl)OCO3)C(C)=O,i,95,2,-15,83,i,.,.
Cc1ccc(-n2nc3c(=O)n(C(C)C(=O)NCCCc4ccccc4)nc(C)c3c2C)cc1 (configuration not stated),i,103,3,6,102,-5*,i,i
Cc1ccc(C(=O)NCC(=O)N2CCC(Cc3ccccc3)CC2)cc1,i,96,19,-1,99,-5.2*,59%*,i
Cc1ccc(S(=O)(=O)CC(O)COc2ccc(F)cc2Cl)cc1 (configuration not stated),i,97,-10,-2,98,-6.6*,54%*,i
O=C(NCCn1cccn1)c1ccc(OC2CCN(C(=O)C3CC3)CC2)cc1,i,99,9,-3,93,-11*,i,i
CC(C)(C)C(=O)CN1C2=NCCCN2c2ccccc21,i,108,4,11,109,i,.,.
Cc1cc(C)c[n+](CC(=O)c2c(C)cc(C)c([N+](=O)[O-])c2C)c1,i,103,-2,3,102,-7.9*,45%*,i
Cc1cccc(C(=O)Nc2cccc(OCC(=O)O)c2)c1,i,101,-25,3,105,-5*,57%*,i
O=C(COC(=O)c1ccc(Br)cc1)NC(=O)NCc1ccccc1,.,.,15,.,.,.,.,.
COC(=O)C(Cc1ccccc1)NC(=O)CCC(=O)NC(C)CCc1ccccc1 (configuration not stated),i,104,-14,1,104,i,.,.
CCCCCNC(=O)c1ccc2c(=O)[nH]c3c(C(=O)NCC4CCCO4)sc(=S)n3c2c1 (configuration not stated),i,94,-4,-6,92,-7.8*,35%*,i
CCc1nnc(NC(=O)c2nc(S(=O)(=O)Cc3cccc(C)c3)ncc2Cl)s1,i,102,24,4,104,-6.1*,30%*,i
COc1ccc2c(c1)-c1c(ssc1=S)C(C)(C)N2,i,91,319,1,95,-5.2*,57%*,i
COC(=O)c1ccc(COn2nnc3ccccc32)cc1,i,104,-21,-1,101,i,.,.
CCN(CC(=O)NCc1ccc(Cl)cc1)C(=O)COc1cccc(Cl)c1,i,.,151,.,.,i,.,.
CC(=O)OC[C@H]1O[C@H](C/C=N/OC[C@@H](O)[C@H]2O[C@@H]3OC(C)(C)O[C@@H]3[C@H]2O)C=C[C@@H]1OC(C)=O,i,102,1,-5,96,i,.,.
Cc1cc(NC(=O)CCC(=O)N(Cc2ccccc2)C2(C(=O)NC3CCCCC3)CCCC2)no1,i,96,5,-6,93,-5.6*,i,i
Cc1n(Cc2ccccc2)c2ccccc2[n+]1Cc1ccccc1,i,107,-4,7,116,i,.,.
CCOC(=O)c1[nH]c(C)c(C(=O)N2CCc3ccccc32)c1C,i,96,.,-1,99,-6*,i,2.4*
COc1cccc(NC(=S)N(Cc2ccc(C(=O)O)cc2)Cc2ccc(OC)c(OC)c2)c1,i,98,.,-7,97,-6.4*,51%*,i
Cc1nn(C2CCS(=O)(=O)C2)c(C)c1CN(C)C(=O)c1ccccc1 (configuration not stated),.,.,-5,.,.,.,.,.
SMILES,CHT PAM,MEKK3 PB1 HTS,Mot1-301 SUMO,MEKK2mut PB1 HTS,MEKK2 WT-MEK5,CHT inh,CHT inh conf,HEK293 MPD ctr
CCOC(=O)c1c(CN2CCN(CC#N)CC2)n(C)c2cc(Br)c(OC)cc12,i,105,67,2,105,i,.,.
Cc1ccc(C)c(NCC(=O)NNC(=S)Nc2ccccc2)c1,i,103,-9,0,98,-6.2*,67%*,i
COc1ccccc1CC(=O)N1CCN(c2cccc(C(F)(F)F)c2)CC1,i,95,1,-2,91,-6.3*,i,i
COc1ccc(C(C)NC(=S)NC2CCCC2)cc1OC (configuration not stated),i,95,-2,11,108,i,.,.
CN(Cc1ccccc1F)C(=O)CCCNC(=O)c1ccc(Cl)cc1,i,101,8,2,108,-5.8*,55%*,i
CN(C)CCCN(C(=O)COc1ccc(Cl)cc1)c1nc2ccc(F)cc2s1,i,103,35,2,122,i,.,.
NC(N)=N/N=C/c1ccc(Cl)c(Cl)c1,i,104,5,17,124,-5.4*,41%*,i
O=C(CCc1nnc(Cc2ccc(-c3ccccc3)cc2)o1)N1CCCC1,i,102,.,-1,102,-5.4*,46%*,i
COC(CN(C)C(=O)c1ccc(CS(=O)(=O)c2ccccc2C)o1)OC,i,101,171,3,101,i,.,.
CC(C)(C)c1csc(NC(=O)c2ccccc2O)n1,i,98,1,-5,96,-6.8*,i,i
COc1ccc(C(=O)N[C@H](C(=O)Nc2nc3c(s2)CCCC3)C(C)C)cc1,i,96,.,-2,96,i,.,.
COc1ccc(CNc2nc(NCc3ccc(OC)cc3)n(C(=O)c3ccccc3[N+](=O)[O-])n2)cc1,i,99,6,-3,96,i,.,.
CCn1c(=O)cc(SCC(=O)NCc2ccc(C)o2)c2ccccc21,i,106,11,2,103,-5.1*,i,i

# Source: PubChem BioAssay (several laboratories)
